Inconclusive results are not listed. Active and inactive are the calls of the source. The call rests on the fitted dose curve; in most records, active means well fitted cell-killing curve with a large enough effect; inconclusive means small, poorly fitted or top-dose-only effect, or effect the other way; inactive means no such curve, though single readings can be large or run the other way.
What was measured:
[1] = Viability qHTS for spleen associated tyrosine kinase inhibitor (SYKi) naive MV4-11 cells (AID 1963823); further: nearly all actives have a fitted effect of over 40% in size
How it was run: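 Seeding of 500 SYKi-naive MV4-11 cells per well onto pre-dispensed compounds preceded a 72 hr incubation at 37 C. Luminescent CellTiter-Glo signal, read after 10 min at room temperature, reflected viable cells.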

[2] = Viability qHTS for spleen associated tyrosine kinase inhibitor (SYKi) drug resistant MV4-11 cells (AID 1963824); further: nearly all actives have a fitted effect of over 35% in size
How it was run: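 SYK-inhibitor-resistant MV4-11 AML cells were seeded at 500 per well onto compound and cultured 72 hours (37 °C, 5% CO2). CellTiter-Glo was then added, and after 10 min at room temperature, luminescence gave viability.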
Potency means the concentration at half of the fitted maximal effect.

Row | SMILES | Potency [1] | Potency [2] | viability (% of control) [1] | viability, % of control [2]
1 | O=C(CO)[C@@H](O)[C@H](O[C@@H]1O[C@H](CO)[C@H](O)[C@H](O)[C@H]1O)[C@H](O)CO | inactive | inactive |  | 
2 | COc1cc2ncnc(Nc3ccc(O)cc3)c2cc1OC | 3260 nM (active) | 7310 nM (active) |  | 
3 | CCN[C@@H]1C[C@H](N)[C@@H](O[C@H]2OC(CN)=CC[C@H]2N)[C@H](O)[C@H]1O[C@H]1OC[C@](C)(O)[C@H](NC)[C@H]1O | inactive | inactive |  | 
4 | COc1c2c(c(C)c3c1C(=O)OC3)OC1(C)CC(O)C34OC(O)(CCC3(C)C1C2)OC4(C)C (centres undefined) | inactive | inactive |  | 
5 | C[C@@H]1C(=O)O[C@H]2[C@H](O)C34[C@H]5C[C@@H](C(C)(C)C)C36[C@@H](OC(=O)[C@@H]6O)O[C@@]4(C(=O)O5)[C@@]12O (some centres undefined) | inactive | inactive |  | 
6 | Cc1noc(-c2ccc(-c3ccc(C4(C(=O)O)CC4)cc3)cc2)c1NC(=O)O[C@H](C)c1ccccc1 | 16600 nM (active) | 11800 nM (active) |  | 
7 | O=C(Nc1ncc(SCCN2CCCC2)s1)C1(c2ccc(S(=O)(=O)C3CC3)cc2)CC1C1CCCCC1 (centres undefined) | 8200 nM (active) | 8200 nM (active) |  | 
8 | CCOC(=O)C(CCc1ccccc1)NC1CSC(c2cccs2)CN(CC(=O)O)C1=O (centres undefined) | 25900 nM (active) | 6510 nM (active) |  | 
9 | Cc1nc2ccc(CN(C)c3ccc(C(=O)NC(CCC(=O)O)C(=O)O)s3)cc2c(=O)[nH]1 (centres undefined) | 6.5 nM (active) | 7.3 nM (active) |  | 
10 | CC(C)(C)c1ccc(S(=O)(=O)Nc2ccc(-n3ccnc3)cc2)cc1 | 10300 nM (active) | 10300 nM (active) |  | 
11 | C/C(=C\CCC(C)(O)c1ccc(C)cc1)C(=O)O (centres undefined) | inactive | inactive |  | 
12 | C=C1CCC2(OC1)OC1CC3C4CC=C5CC(O)CC(O[C@@H]6OC[C@@H](O)[C@H](O)[C@H]6O)C5(C)C4CCC3(C)C1(O)C2C (some centres undefined) | inactive | inactive |  | 
13 | CCCCOc1ccc(CC/C=C2\SC(=O)N(CCN)C2=O)cc1 | 5170 nM (active) | 2910 nM (active) |  | 
14 | CCOc1ccc(-n2c([C@@H](C)N(Cc3cccnc3)C(=O)Cc3ccc(OC(F)(F)F)cc3)nc3ncccc3c2=O)cc1 | 18400 nM (active) | 16400 nM (active) |  | 
15 | CC1(C)CC[C@]23CO[C@@]4(CCC5[C@@]6(C)CC[C@H](O[C@@H]7OC[C@H](O[C@@H]8O[C@H](CO)[C@@H](O)[C@H](O)[C@H]8O)[C@H](O)[C@H]7O[C@@H]7O[C@H](CO)[C@@H](O[C@@H]8O[C@H](CO)[C@@H](O)[C@H](O)[C@H]8O)[C@H](O)[C@H]7O)[C@@](C)(CO)C6CC[C@@]5(C)[C@]4(C)C[C@H]2OC2OCC(O)C(O)C2O)C3C1 (some centres undefined) | 1950 nM (active) | 3090 nM (active) |  | 
16 | CC1(C)CC[C@]2(C(=O)O[C@@H]3O[C@H](CO[C@@H]4O[C@H](CO)[C@@H](O)[C@H](O)[C@H]4O)[C@@H](O)[C@H](O[C@@H]4O[C@H](CO)[C@@H](O)[C@H](O)[C@H]4O)[C@H]3O)[C@H](O)C[C@]3(C)C(=CCC4[C@@]5(C)CC[C@H](O[C@@H]6OC[C@@H](O)[C@H](O)[C@H]6O)[C@@](C)(C(=O)O)C5CC[C@]43C)[C@@H]2C1 (some centres undefined) |  |  | 67.4% [at 9.25 µM] (inactive) | 65.4% [at 9.25 µM] (inactive)
17 | CCCCCCOC(=O)NC(=N)c1ccc(NCc2nc3cc(C(=O)N(CCC(=O)OCC)c4ccccn4)ccc3n2C)cc1 | 2350 nM (active) | 1480 nM (active) |  | 
18 | CC1(C)CCC(C)(C)c2cc([C@@H](O)C(=O)Nc3ccc(C(=O)O)cc3F)ccc21 | 4110 nM (active) | 5170 nM (active) |  | 
19 | O=C(/C=C/c1ccc(O)cc1)O[C@@H]1C[C@@](O)(C(=O)O)C[C@@H](O)[C@@H]1O | inactive | inactive |  | 
20 | CC[C@H](C)[C@H](NC(=O)[C@H]([C@@H](C)CC)N(C)C(C)=O)C(=O)N[C@H](C(=O)N[C@@H](CC(C)C)C(=O)[C@@]1(C)CO1)[C@@H](C)O | 5.8 nM (active) | 7.3 nM (active) |  | 
21 | CC1(C)CC[C@]23CO[C@@]4(CCC5[C@@]6(C)CC[C@H](O[C@@H]7OC[C@H](O[C@@H]8O[C@H](CO)[C@@H](O)[C@H](O)[C@H]8O[C@@H]8OC[C@@H](O)[C@H](O)[C@H]8O)[C@H](O)[C@H]7O[C@@H]7O[C@H](CO)[C@@H](O)[C@H](O)[C@H]7O)[C@@](C)(CO)C6CC[C@@]5(C)[C@]4(C)C[C@H]2O)[C@@H]3C1 (some centres undefined) | 2190 nM (active) | 3900 nM (active) |  | 
22 | CC(C)CC[C@@H](O)[C@](C)(O)[C@H]1CC[C@@]2(O)C3=CC(=O)[C@@H]4C[C@@H](O)[C@@H](O)C[C@]4(C)[C@H]3CC[C@]12C | inactive | inactive |  | 
23 | C/C(=C\CO)CC/C=C(\C)C(=O)O[C@H]1[C@H](OC2OC=C(C(=O)O)C3CCC(C)(O)C23)O[C@H](CO)[C@@H](O)[C@@H]1O (some centres undefined) | inactive | inactive |  | 
24 | CC(=O)C12OC(C)(C)OC1CC1C3CCC4=CC(=O)C=CC4(C)C3(F)C(O)CC12C (centres undefined) | inactive | inactive |  | 

Row | SMILES | Potency [1] | Potency [2] | viability (% of control) [1] | viability, % of control [2]
25 | C=C1CC2C3(C)C(O)CC(=O)C(C)(C)C3C(OC(C)=O)C(OC(C)=O)C2(C)C2C(=O)OC(C)(C(=O)OC)C(=O)C12C (centres undefined) | inactive | inactive |  | 
26 | OC[C@H]1O[C@@H](OCCc2ccccc2)[C@H](O[C@@H]2OC[C@@H](O)[C@H](O)[C@H]2O)[C@@H](O)[C@@H]1O | inactive | inactive |  | 
27 | O=C(NCCN1CCOCC1)c1cc2c(Oc3ccc(NC(=O)C4(C(=O)Nc5ccc(F)cc5)CC4)cc3)ccnc2[nH]1 | 25.9 nM (active) | 41.1 nM (active) |  | 
28 | CC1OC(O[C@@H]2[C@H](O)[C@@H](OC3OC(CO)C(O)C(O)C3O)[C@H](OC(=O)[C@]34CCC(C)(C)C[C@H]3C3=CCC5[C@@]6(C)CC[C@H](O[C@@H]7O[C@H](C(=O)O)[C@@H](O)[C@H](O[C@@H]8OC[C@@H](O)[C@H](O)[C@H]8O)[C@H]7O[C@@H]7O[C@H](CO)[C@H](O)[C@H](O)[C@H]7O)[C@@](C)(C=O)C6CC[C@@]5(C)[C@]3(C)C[C@H]4O)O[C@@H]2C)C(O)C(O)C1OC1OCC(O)C(O)C1O (some centres undefined) |  |  | 87.4% [at 4.97 µM] (inactive) | 89.9% [at 4.97 µM] (inactive)
29 | CCN(CC)CCNc1ccc2ncn3c4ccc(O)cc4c(=O)c1c23 | 164 nM (active) | 291 nM (active) |  | 
30 | Cc1ccc(-c2ccc3c(ccc4sc5c(c43)NC[C@@H](C)NC5=O)n2)cn1 | 2590 nM (active) | 2910 nM (active) |  | 
31 | CC1(C)CC[C@]2(C(=O)O[C@@H]3O[C@H](CO)[C@@H](O)[C@H](O)[C@H]3O)CC[C@]3(C)C(=CCC4[C@@]5(C)CC[C@H](O[C@@H]6O[C@H](C(=O)O)[C@@H](O)[C@H](O[C@@H]7O[C@H](CO)[C@H](O)[C@H](O)[C@H]7O)[C@H]6O)C(C)(C)C5CC[C@]43C)C2C1 (some centres undefined) |  |  | 81.1% [at 9.25 µM] (inactive) | 106% [at 9.25 µM] (inactive)
32 | CCN1CCN(Cc2ccc(NC(=O)c3ccc(C)c(Oc4ccnc5[nH]ccc45)c3)cc2C(F)(F)F)CC1 | 25.5 nM (active) | 71.8 nM (active) |  | 
33 | O=C(/C=C/c1ccc2ccccc2n1)c1ccncc1 | 1460 nM (active) | 1640 nM (active) |  | 
34 | C/C=C1\[C@H](OC2OC(COC3OC(CO)C(O)C(O)C3O)C(O)C(O)C2O)OC=C(C(=O)OC)[C@H]1CC(=O)OCCc1ccc(O)cc1 (some centres undefined) | inactive | inactive |  | 
35 | CCC(C)C1NC(=O)C2CCCN2C(=O)C(NC(C)=O)C(C)OC(=O)C(Cc2ccc(OC)cc2)N(C)C(=O)C2CCCN2C(=O)C(C(C)C)NC1=O (centres undefined) | inactive | inactive |  | 
36 | C[C@@H]1C(=O)O[C@H]2CC34[C@H]5C[C@@H](C(C)(C)C)C36[C@@H](OC(=O)[C@@H]6O)O[C@@]4(C(=O)O5)[C@]21O (some centres undefined) | inactive | inactive |  | 
37 | N#Cc1ccc(Nc2nc(-c3ccc(O)cc3O)cs2)cc1C(F)(F)F | 5170 nM (active) | 4610 nM (active) |  | 
38 | COC(=O)C1=CO[C@@H](O[C@@H]2O[C@H](CO[C@@H]3O[C@H](COC(=O)/C=C/c4cc(OC)c(O)c(OC)c4)[C@@H](O)[C@H](O)[C@H]3O)[C@@H](O)[C@H](O)[C@H]2O)[C@@H]2C(CO)=CC[C@H]12 | inactive | inactive |  | 
39 | C#CCN(Cc1cc2c(=O)n(C)c(CN3CCN(C)CC3)nc2cc1Cl)c1ccc(C(=O)NCc2cccnc2)cc1 | inactive | inactive |  | 
40 | Cc1ncc(Cl)cc1NCc1ccc(C(=O)NC(CC2CCCC2)C(=O)NC2CC2)s1 (centres undefined) | 20600 nM (active) | 18600 nM (active) |  | 
41 | COC(=O)C1=COC(O[C@@H]2O[C@H](CO[C@@H]3O[C@H](COC(=O)/C=C\c4ccc(O)cc4)[C@@H](O)[C@H](O)[C@H]3O)[C@@H](O)[C@H](O)[C@H]2O)C2C(CO)=CCC12 (some centres undefined) | inactive | inactive |  | 
42 | COc1ccc(-c2cnc3ccc(NCc4ccc(S(N)(=O)=O)cc4)nn23)cc1OC | 920 nM (active) | 1640 nM (active) |  | 
43 | C=C1[C@H](OC(C)=O)[C@H]2[C@@H](OC(C)=O)[C@](C)(OC(C)=O)C[C@]2(OC(C)=O)C(=O)[C@H](C)/C=C/C(C)(C)C(=O)[C@H](OC(=O)C(C)C)[C@H]1OC(C)=O | inactive | inactive |  | 
44 | COc1ccccc1-n1c(SCC(=O)Nc2nc3ccc(C)cc3s2)nc2c(c1=O)SCC2 | inactive | inactive |  | 
45 | CC(C)CN(CC(=O)N(CCCN1CCCC1=O)CC(N)=O)C(=O)CNCCc1ccccc1F | inactive | inactive |  | 
46 | O=C1NC(=O)c2cc(Nc3ccc(F)cc3)c(Nc3ccc(F)cc3)cc21 | 2910 nM (active) | 1030 nM (active) |  | 
47 | C=C1C(=O)OC2/C=C(\COC(C)=O)CC/C=C(\C=O)CC(OC(=O)CC(C)C)C12 (centres undefined) | 1260 nM (active) | 1120 nM (active) |  | 
